{"source": "paper PMC12136788", "binders": {"B1": {"name": "chrX:133301433:133301604:-|3pUTR|ENSG00000076716|msi1|total|mutant (ssRNA)", "RNA": "GGGAGUUCUACAGUCCGACGAUCUUGUUUUUCUUGGGGGAUGGGGUGGGGUGGGAGCCGGCCGAGCUGAGAAUACUACAUCUCCGUGGUGACCUUCCGCCACGUGGGUGAAGUGGCAAAGGCCAUGGCCAUAUCUGUUGUCCCCAACAGAGGAUUGAGCAUCA"}, "B2": {"name": "chr21:44851366:44851434:-|CDS_3pUTR|ENSG00000183255|msi1_unk|total|mutant (ssRNA)", "RNA": "GGGAGUUCUACAGUCCGACGAUCAGGACAGUCCUCUCGUCUUGCAGACUGGUGACCUUCUAUUCCCUGUUCAUCUCUGUUUCCCGAUUCCGUCACUUGAAAUAAGAAAUCUUUGGGGUUUGGGCUUUUUUAUACUCUUCUCAGCAACAGAGGAUUGAGCAUCA"}, "B3": {"name": "ENSG00000142192:stop:overlap|stop_codon|ENSG00000142192|stop_codon|NA|stop_codon (ssRNA)", "RNA": "GGGAGUUCUACAGUCCGACGAUCAGAUGCAGCAGAACGGCUACGAAAAUCCAACCUACAAGUUCUUUGAGCAGAUGCAGAACUAGACCCCCGCCACAGCAGCCUCUGAAGUUGGACAGCAAAACCAUUGCUUCACUACCCAUCCAACAGAGGAUUGAGCAUCA"}, "B4": {"name": "chr1:13115521:13116400:-|CDS|ENSG00000275774|control|control|control (ssRNA)", "RNA": "GGGAGUUCUACAGUCCGACGAUCGAACAGAGCAAACAAGAGGUAGAGGUGAAAAAUGCUAAGUCAGAAGAGGAGCAGAGCAGUAGCUCCAUGAAGAAAGAUGAGACUCAUGUAAAGAUGGAGUCUGAGGGGGGUGCAGAAGACCAACAGAGGAUUGAGCAUCA"}, "B5": {"name": "ENSG00000070961:be:win_5251|3pUTR|ENSG00000070961|bound_else_gene|NA|bound_elsewhere_windowed (ssRNA)", "RNA": "GGGAGUUCUACAGUCCGACGAUCUGGAUUCUUUAGCUCUCUUUUUCUUUCCUUCAUCUACCUUCUUCUCUUUUUUGCCUCUGUCUUUACCCUUUAGAAACUGGCAUGUGUUAGGGCCCAGAUUUCACCAGAUACACAAUCCUCCAACAGAGGAUUGAGCAUCA"}, "B6": {"name": "ENSG00000198589:be:win_6101|CDS|ENSG00000198589|bound_else_gene|NA|bound_elsewhere_windowed (ssRNA)", "RNA": "GGGAGUUCUACAGUCCGACGAUCUAGGAAAUCAGAACUCAGAAAACGAGAUCCUCCUGGAAGGCGAUGAUGAUACUCUGUCAUCCGUGGAUGAGAAAGAUUUAGAGAAUCUUGCCGGUCCUGUUAGCCUGAGCACACCAGCUCCAACAGAGGAUUGAGCAUCA"}, "B7": {"name": "ENSG00000227500:stop:overlap|stop_codon|ENSG00000227500|stop_codon|NA|stop_codon (ssRNA)", "RNA": "GGGAGUUCUACAGUCCGACGAUCGCAACAGCCUGCCCGAGUACCCCACUGUGCCCAGCUACCCGGGCAGUGGCCAGUGGCCUUAGAGGGAGCCUGCCCUGCCCCCACCGCCCACCACCUCCUCCCCUUCAUUCCUGCUGCUACCAACAGAGGAUUGAGCAUCA"}, "B8": {"name": "chr2:171983412:171983537:+|3pUTR|ENSG00000128708|unk|FALSE|unique (ssRNA)", "RNA": "GGGAGUUCUACAGUCCGACGAUCUGAUGACUUUAAUUUUAAAAUCUUGUGACAUUUUGCUUAUACUAAAAGUUAUCUAUCUUUAGUUGAAUAUUUUCUUUUGGAGAGAUUGUAUAUUUUAAAAUACUGUUUAGAGUUUAUGAGCAACAGAGGAUUGAGCAUCA"}, "B9": {"name": "chr20:3963869:3963970:-|CDS|ENSG00000101236|unk|total|mutant (ssRNA)", "RNA": "GGGAGUUCUACAGUCCGACGAUCAAUCUGCCUCUCAACAUAUAUAUUGUGGUUUUUGGUACUGCUAUAUUUGUCUUCAUCCUCCGUUUACUCUUCUGUUGCUACUUGAUCCGGUAACCAAUUUUCAUUCUAUGUUACUUCAAACAACAGAGGAUUGAGCAUCA"}, "B10": {"name": "chr2:216672374:216672548:-|3pUTR|ENSG00000115461|msi1|total|mutant (ssRNA)", "RNA": "GGGAGUUCUACAGUCCGACGAUCUUUUUCUUUUUUUUUUUGAAGACAGCAAUAACCACAGUACAUAUUACUGCCGUUCUCUACCGUUUUACAUACAUUCAUACCAUAACUCUGUUCUCUCCUCUUUUUUGUUUUCAACUUUAACAACAGAGGAUUGAGCAUCA"}, "B11": {"name": "chr19:57593639:57593745:+|3pUTR|ENSG00000171649|unk|total|mutant (ssRNA)", "RNA": "GGGAGUUCUACAGUCCGACGAUCUGAACCUUCUUAUUUCUCUACAUUCUUGCCAUACUUGGUAUGGUCCGUCUUUUUAAUUUCCGUUGUUUUAACCGCUGUAUAACCGCAUCUGUCUGUGAUUUUAUUGCAUUUUUCUGGUAUCAACAGAGGAUUGAGCAUCA"}, "B12": {"name": "chr2:216672374:216672548:-|3pUTR|ENSG00000115461|msi1|FALSE|unique (ssRNA)", "RNA": "B10 RNA with C73U, C74A, C83U, C84A"}, "B13": {"name": "chr19:57593639:57593745:+|3pUTR|ENSG00000171649|unk|FALSE|unique (ssRNA)", "RNA": "B11 RNA with C68U, C69A, C83U, C84A, C95U, C96A, C106U, C107A"}}, "note": "Positions count from the first letter of the chain named. Whole data set: some 5,800 sequences, median “enrichment r” near 0.68, cut for the highest 2% near 11. The sample as a whole holds a higher share of the highest values than the screen did."}
{"molecular_target": "T1, UNK ZnF1-6 (called full-length) (human, UniProt Q9C0B0 30-357)", "T1 sequence": "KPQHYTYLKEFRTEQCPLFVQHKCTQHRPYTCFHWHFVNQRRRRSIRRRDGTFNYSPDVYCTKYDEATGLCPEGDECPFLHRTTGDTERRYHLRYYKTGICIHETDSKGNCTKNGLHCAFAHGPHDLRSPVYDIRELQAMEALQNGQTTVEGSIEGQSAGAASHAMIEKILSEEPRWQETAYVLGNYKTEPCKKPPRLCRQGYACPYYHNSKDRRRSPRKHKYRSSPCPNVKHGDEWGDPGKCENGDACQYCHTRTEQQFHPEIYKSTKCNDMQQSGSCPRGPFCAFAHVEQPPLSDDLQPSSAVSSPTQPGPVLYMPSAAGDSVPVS", "experiment": "nsRBNS (natural sequence RNA bind-n-seq); RBNS binding buffer (assumed for nsRBNS): 25 mM Tris pH 7.5, 150 mM KCl, 3 mM MgCl2, 0.01% Triton X-100, 500 ug/ml BSA, 20 U/ml SUPERase-In, 4 C; UNK is unkempt and MSI1 is Musashi-1; names of the RNAs are library labels; protein concentration not given here; high values mean tight binding", "units": {"binding signal": "enrichment R"}}
{"binder": "B1", "binding signal": 1.2}
{"binder": "B2", "binding signal": 0.43}
{"binder": "B3", "binding signal": 0.618}
{"binder": "B4", "binding signal": 0.882}
{"binder": "B5", "binding signal": 1.45}
{"binder": "B6", "binding signal": 0.619}
{"binder": "B7", "binding signal": 0.868}
{"binder": "B8", "binding signal": 4.24}
{"binder": "B9", "binding signal": 0.575}
{"binder": "B10", "binding signal": 1.89}
{"binder": "B11", "binding signal": 1.21}
{"binder": "B12", "binding signal": 12.2}
{"binder": "B13", "binding signal": 122}
